The term inhibition denotes the relative decrease from the control value, in per cent.

Out of some 290,000 compounds screened, about 150 (0.052%) were called active.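 How the source made its calls: active means inhibition of at least 50% with at least 30 cells and total cytoplasm GFP at most 10,000,000; inconclusive means under 30 cells or total GFP of 10,000,000 plus; inactive means the rest.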 The list comes from a sample in which actives are over-represented; it also holds similar structures and randomly drawn compounds. Potency and affinity values are given separately.

Results on 15 molecules are retold here after PubChem BioAssay AID2058 (Sanford-Burnham Center for Chemical Genomics, 2009).

The target of this assay is G-protein coupled receptor 35 (Homo sapiens) (UniProt Q9HC97). As to the kind of experiment: GPR35 antagonists blocking zaprinast-driven arrestin recruitment, primary screen, imaging, U2OS, beta-arrestin-GFP, zaprinast agonist (AID 2058). The note with it: U2OS GPR35 beta-arrestin-GFP translocation imaging, zaprinast antagonism; at 10 µM; hits give high values. Background: Activated receptors often draw arrestin, which recruitment assays turn into a signal.
Sequence of G-protein coupled receptor 35 (Homo sapiens) (Q9HC97 whole entry, looked up): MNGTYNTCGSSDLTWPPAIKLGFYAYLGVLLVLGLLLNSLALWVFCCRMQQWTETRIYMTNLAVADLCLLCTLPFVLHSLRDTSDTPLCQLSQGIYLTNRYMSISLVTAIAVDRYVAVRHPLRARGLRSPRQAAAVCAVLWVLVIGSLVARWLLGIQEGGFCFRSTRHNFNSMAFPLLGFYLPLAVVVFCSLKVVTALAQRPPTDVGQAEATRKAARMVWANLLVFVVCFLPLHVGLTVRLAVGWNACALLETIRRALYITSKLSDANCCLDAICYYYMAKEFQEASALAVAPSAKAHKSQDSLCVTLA
Consider `Cc1c2ccncc2c(C)c2c1[nH]c1ccccc12`, for which the inhibition was 57.9% (active).

With `CN1/C(=C\C=C2C(=O)NC(=O)NC2=O)C(C)(C)c2ccccc21`, the inhibition was 1.5% (inactive).

As for `COc1ccc(NC(=O)c2cn(CCC#N)nc2-c2cccc(Br)c2)cc1`, the inhibition is -0.5% (inactive).

Take `COc1cccc(-c2nn(Cc3ccccc3)cc2C(=O)O)c1`: the inhibition was 21.1% (inactive).

For the molecule `CN1/C(=C\C=Nc2ccccc2)C(C)(C)c2ccccc21`, the inhibition is -7.9% (inactive).

For `CCCNS(=O)(=O)c1ccc(OCC(=O)N2CCN(C)CC2)cc1`, the inhibition was 3.2% (inactive).

In the case of `CN1/C(=C\C=C\C2=[N+](C)c3ccc4ccccc4c3C2(C)C)C(C)(C)c2ccccc21`, the inhibition was 111% (active).

Consider `CCOc1ccc(Cl)cc1CNCCc1ccc(F)cc1`, for which the inhibition was -1.9% (inactive).

As for `c1ccc2c(c1)[nH]c1cnccc12`, the inhibition was -1.7% (inactive).

`COc1cccc(CN2CCCCC2c2cccnc2)c1` (stereo not given): the inhibition is 11.2% (inactive).

Regarding `COc1cccc(C2CC3C(=O)C=CC2N3Cc2ccccc2)c1` (stereo not given), the inhibition was 58.2% (active).

Take `Clc1ccc(NC2=NCCCS2)cc1Cl`: the inhibition was -7.1% (inactive).

As to `Cc1nccc2c1[nH]c1ccccc12`, the inhibition is 2.3% (inactive).

As for `Cc1ccc(C(=O)Nc2ccc(-n3ccnc3P(=O)(O)c3ccccc3)cc2)cc1`, the inhibition was -2.7% (inactive).

In the case of `CCCCNC(=O)NC(C(N)=O)P(=O)(OCC)OCC` (stereo not given), the inhibition is -6.8% (inactive).
